Assay results as given in ChEMBL document CHEMBL3988442, “University of Dundee, Small-Polar-MMV Screening Library” (2021).
Hit rate of the full screen: of about 48,000 compounds, about 13,000 (27%) showed an effect of 50% or more. The list shows a part of the results.

Tested on: Wolbachia pipientis
Experiment: Anti-Wolbachia Cell-Based Screen
Assay type: functional
Set-up: scale not given: in the data most compounds retested in dose-response had high values
Details: 5 µM

| SMILES | Percent Effect [%] |
| --- | --- |
| CC(C)(C)n1ncc2c1CCCC2NCc1cccc2c1OCO2 (configuration not stated) | 3.56 |
| O=C(c1cc(-c2ccn(CC3CC3)n2)n2ccccc12)N1CCOCC1 | -12.76 |
| Cc1c(C(=O)N(C)c2ccccc2)cccc1N(C)S(C)(=O)=O | 104.7 |
| OC(COCc1ccccc1)CSc1nnc(C2CC2)n1C1CC1 (configuration not stated) | 6.526 |
| COCCN1Cc2ccccc2C2(CCN(C(=O)c3ccno3)CC2)C1 | 106.5 |
| CC(C)c1noc(CCCC(=O)NC2CCS(=O)(=O)C2)n1 (configuration not stated) | 7.76 |
| CCn1cc(CN2C[C@H]3CC[C@@H]2CN(C(=O)C2CCC2)C3)cn1 | 1.465 |
| O=C(Cc1ccccn1)N1CCN(C(=O)CC2CCCC2)CC1 | 111.6 |
| O=C1CCCN1CC1CN(C(=O)CC2CCCC2)Cc2nccn2C1 (configuration not stated) | -15.1 |
| Cc1noc(C)c1C(=O)NCC(c1ccsc1)N(C)C (configuration not stated) | 115.3 |
| CCCn1cc(NC(=O)c2cccc(CN3CC=CC3)c2)nn1 | -66.35 |
| COc1cc(NC(=O)NC2CC2)ccc1N1CCOC1=O | -6.648 |
| Cc1nccc(N2CCC(Cc3cccc(C(=O)O)c3)CC2)n1 | 4.494 |
| CNS(=O)(=O)c1ccc(CNC(=O)NCC2CCCO2)cc1 (configuration not stated) | -4.659 |
| CCCC(O)CN1CC(C)(C)CN(C(=O)CCc2ccccc2)CC1=O (configuration not stated) | 81.6 |
| NC[C@H]1CC[C@H](C(NC(=O)c2cccc(F)c2)c2ccccn2)CC1 (some centres not stated) | 1.736 |
| CCc1c(C(=O)N2CCCN(C(C)=O)CC2)cnn1C(C)(C)C | 7.313 |
| CCCN1CCC(CNC(=O)C2(c3cc(C)cc(C)c3)CCC2)C1 (configuration not stated) | 132 |
| O=C(NCCn1ccnc1)NCc1ccc(N2CCCCCC2)nc1 | 15.34 |
| CCOCC(=O)N1CCC(C(O)c2ccc(F)cc2)CC1 (configuration not stated) | -2.843 |
| Cc1ccc(C(=O)N2CCN(c3ncnc4nc(N)ccc34)CC2)cc1 | -17.64 |
| Cc1cnn(CC2CN(c3ncnc4ccsc34)CCO2)c1 (configuration not stated) | -19.26 |
| Cc1nonc1CN(C)c1nc(-c2cccnc2)nc2c1CCNC2 | 3.087 |
| CC(NC(=O)N1CCc2ccccc21)c1nncn1C (configuration not stated) | -4.094 |
| CCOc1ccc(CN2CCN(CCOC)[C@@H]3CS(=O)(=O)C[C@@H]32)cc1 | -4.58 |
| CCC(Nc1ccc(Oc2cccc(C#N)c2)cc1)C(N)=O (configuration not stated) | 18.43 |

| SMILES | Percent Effect [%] |
| --- | --- |
| O=C(N1CCN(c2ccccc2O)CC1)C1(O)Cc2ccccc2C1 | -7.176 |
| CN(C)Cc1cc(=O)n2c(n1)CN(Cc1ccco1)CCC2 | 2.843 |
| COc1ccc(C)cc1C(C(=O)O)N1CCN(Cc2ccccn2)CC1 (configuration not stated) | -8.065 |
| C=C(C)COc1ccccc1NC(=O)N1CCOCC1CO (configuration not stated) | 6.942 |
| Cc1nc(CN2CCOC(Cn3cccn3)C2)nc2ccccc12 (configuration not stated) | 103.8 |
| CCN(Cc1ccc(C#N)cc1F)C(=O)CN(C)CC(N)=O | -8.702 |
| Cc1ccc(C(=O)CN2C(=O)c3ccccc3CS2(=O)=O)c(C)c1 | -19.51 |
| Cn1cc(C(=O)OCC(N)=O)c(-c2ccc(F)cc2F)n1 | -2.814 |
| CCCc1nn(Cc2csc(C(C)C)n2)c(=O)o1 | -6.237 |
| N#Cc1cc(NS(=O)(=O)CC2CCCCO2)ccc1F (configuration not stated) | -2.711 |
| CN(C)c1cc(CC(NC(=O)C2CC2)c2ccccc2)nc(C2CC2)n1 (configuration not stated) | 92.65 |
| Cc1ccc(C(=O)N2CC[C@H](Oc3cccnc3C)[C@@H](O)CC2)s1 | 123.3 |
| Cc1nc(C2CCCN(C(=O)CO)C2)cc(N2CCOCC2)n1 (configuration not stated) | -8.444 |
| CN(Cc1nnc(C2CC2)o1)C(c1ccc(F)cc1)c1cccnc1 (configuration not stated) | 14.1 |
| CC(C)N1CCCC(C(=O)N2CCN(c3cnn(C)c(=O)c3)CC2)C1 (configuration not stated) | -17.55 |
| Cc1nc(N2CCOCC2)nc2c1CCN(Cc1cccnc1)CC2.O=C(O)C(F)(F)F | -14.62 |
| CC[C@@H](c1ccccc1)n1c(C2CC2)n[nH]c1=O | 115.6 |
| Cc1nn(C(C)C)c(C)c1S(=O)(=O)Nc1cccc(F)c1 | 2.276 |
| CNc1ncccc1CN1CCN(C(C)=O)CC(C(N)=O)C1 (configuration not stated) | 106.9 |
| CC(=O)N1CCCC1c1nnn2cc(-c3ccncc3)ccc12.O=C(O)C(F)(F)F (configuration not stated) | 7.793 |
| Cc1cncc(NCC(O)c2ccco2)n1 (configuration not stated) | 11.88 |
| Cc1nc(-c2nnc(SCC(=O)O)n2C(C)c2ccccc2)co1 (configuration not stated) | -6.545 |
| COc1ccc([C@@H]2CN(C(=O)CS(C)(=O)=O)C[C@H]2NC(C)=O)cc1 | -2.286 |
| Cc1ccc(-c2cc(CNC(=O)N3CCC(CO)CC3)on2)cc1 | 6.064 |
| Cc1cc(N(C)Cc2ncc[nH]2)nc(-c2ccccc2)n1 | 4.008 |
| O=C1CC(c2ccc(C(=O)O)cc2)c2ncn(-c3ccc(Cl)cc3)c2N1 (configuration not stated) | -3.148 |

| SMILES | Percent Effect [%] |
| --- | --- |
| CN(Cc1cc(Br)cn1C)C(=O)c1ccon1 | -0.2013 |
| COc1ccccc1Oc1ncccc1CNC(=O)[C@@H](N)[C@@H](C)O | -22.34 |
| O=C(c1ccccn1)N1CCC(Nc2cccnn2)CC1 | 18.78 |
| CCN(C)CC(=O)N1CCCC(c2nnc(CN3CCOCC3)n2C)C1 (configuration not stated) | 14.42 |
| CN1CCCn2c(nc(CNC(=O)c3nccn3C)cc2=O)C1.O=C(O)C(F)(F)F.O=C(O)C(F)(F)F | -10.78 |
| Cc1cnn(CCNCc2nnc(-c3occc3C)o2)c1 | 122.9 |
| CN(CC1COc2ccccc2O1)C(=O)C1=NN(C)C(=O)CC1 (configuration not stated) | -4.029 |
| CN1C[C@@H](F)[C@@H](OCc2nc3ccc(C#N)cc3[nH]2)C1 | 11.19 |
| CN(CCCNC(=O)Nc1ccc(C#N)cc1)CC(F)(F)F | 3.488 |
| CN1[C@H](CO)C[C@H](CNCc2ccc(CO)o2)[C@@H]1c1ccccc1F | -6.438 |
| O=C(c1ccncc1)N1CCCC1c1nc(O)cc(-c2ccccn2)n1 (configuration not stated) | 134.3 |
| CCC(=O)N(C)CC(=O)Nc1ccc(Br)cn1 | -3.099 |
| Cc1nc(C(=O)N2CCc3[nH]nc(Nc4ccccc4)c3C2)co1 | 140.3 |
| Cc1cc(CN2CCN(C(=O)NC(C)c3cccnc3)CC2)on1 (configuration not stated) | -9.533 |
| COCC(=O)NC[C@]1(O)CN(Cc2ccc3c(c2)OCCO3)C[C@H]1O | 114.3 |
| CCc1cn[nH]c1C1CCCN(C(=O)c2cnc(NC(C)C)nc2)C1 (configuration not stated) | -3.348 |
| Cn1cc(CN2CCn3cc(CNC(=O)CC4CC4)nc3C2)cn1.O=C(O)C(F)(F)F | -2.745 |
| O=C1OCCN1CC(=O)N1C[C@H]2CC[C@@H]1CN(C(=O)c1ccccc1)C2 | -14.7 |
| Cn1nnc2c1C(COCC1CC1)CN(C(=O)C1=CCCC1)C2 (configuration not stated) | -1.372 |
| Fc1ccc(-c2noc([C@@H]3Cc4nc[nH]c4CN3)n2)cc1 | -11.77 |
| O=C(NC1CC1)C1CN(Cc2ccc3c(c2)OCCO3)CCN1 (configuration not stated) | -21.08 |
| CNc1nc(N2CCN(CC=C(C)C)C(CCO)C2)nc2c1CCC2 (configuration not stated) | -3.074 |
| Cc1ccc(CN2CC[C@H]3C(=O)N(c4cccnc4)CCO[C@H]3C2)o1 | -2.706 |
| CCc1oc(C(=O)N(C)Cc2ccncc2)cc1CN(CC)CC | 110.2 |
| CCC[C@@H]1CN(C(=O)c2cc(-c3cccs3)n(C)n2)C[C@H]1N(C)C | 95.7 |
| CC(C)N1CCC(C(=O)N(C)CC(=O)c2ccc(O)cc2)CC1 | -30.04 |

| SMILES | Percent Effect [%] |
| --- | --- |
| COc1cccc(OCC2CCCN(C(=O)c3ncc(F)cc3F)C2)c1 (configuration not stated) | -61.26 |
| CCOCc1cnc2n1CCN(C(=O)c1cccc3c1OCCO3)C2C (configuration not stated) | 83.71 |
| CC(=O)c1cccc(NC(=O)NCCOCC2CC2)c1 | 4.489 |
| Cc1ccc(NCCCNC(=O)C2CC3(CCNCC3)CN2C)nc1 (configuration not stated) | -3.217 |
| Cc1ccc(-n2cc(C(=O)N3CCCC(n4cccn4)C3)nn2)cc1 (configuration not stated) | 117.4 |
| CCC(CCN)n1ccc(C(F)(F)F)n1 (configuration not stated) | 101 |
| CN(C)CCOCC1CN(C(=O)N2CCCC2)Cc2ccnn2C1.O=C(O)C(F)(F)F.O=C(O)C(F)(F)F (configuration not stated) | -8.834 |
| COCC(=O)N1CC(=O)c2sc(Nc3ccc(F)cc3F)nc2C1 | 92.12 |
| COc1cccc(CN2CC[C@H](c3nnc(C)o3)C2)c1 | 12.81 |
| COc1ccc(CN2CC[C@@]3(C2)[C@H](O)CN(C)S3(=O)=O)cc1F | 137.9 |
| O=C(NCC1(C(=O)O)CCC1)c1nnn(-c2ccc(F)cc2)c1C1CC1 | 4.547 |
| Cc1cnn(CCNCc2nc(COc3ccc(F)cc3)no2)c1 | -9.095 |
| CCc1nc2ccccc2c(=O)n1CC1(O)CCN(C(=O)COC)CC1.Cl | 76.81 |
| Cc1cn2c(n1)C(CNCc1cnn3ccccc13)CCC2 (configuration not stated) | 10.2 |
| CC(C)NC(=O)COc1cccc(-c2nc(C(C)C)no2)c1 | 105.1 |
| COCCNC(=O)NCCS(=O)(=O)N1CCN(c2cccc(C)c2)CC1 | 9.148 |
| O=C(CC1CC1)N(Cc1cccnc1)CC1CCN(C2CCCC2)CC1 | -16.06 |
| CCOCCC(=O)Nc1cc(C)cnc1OC | 1.473 |
| COc1ncccc1C(=O)N1CC(c2nc(-c3ccccn3)no2)C1 | -3.614 |
| CC(C)N(Cc1ccc(C#N)cc1)C(=O)NCCNc1ncccn1 | -6.799 |
| CC(=O)NCC(=O)N1CCC2(COCc3c(C)nc(N(C)C)nc32)C1 (configuration not stated) | 108.4 |
| CCOCC(=O)N1C[C@@H](NC(C)=O)[C@H](c2ccc(OC)cc2)C1 | 0.296 |
| CC(NC(=O)CCc1nc(C(C)(C)C)no1)c1nnc2n1CCC2 (configuration not stated) | 1.388 |
| CSc1ccc(NCc2csc(CS(C)(=O)=O)n2)cc1F | 19.87 |
